SMILES strings stand for the structures. Out of some 400,000 compounds screened, about 5,500 (1.4%) were called active. Roughly 9% stayed inconclusive and do not appear here. Calls follow the shape of the dose curve; as a rule, active = well fitted cell-killing curve with a large enough effect; inconclusive = small, poorly fitted or top-dose-only effect, or effect the other way; inactive = flat fitted curve, though single readings scatter. The entries come from a sample that favours actives as a whole. Entries that show only a call come without a potency.
Potency is read from the fitted curve at half-maximal effect.

The nature of the assay: qHTS assay for MDR1-selective chemotherapeutics: Primary screen using the parental adenocarcinoma cell KB-3-1. Also: nearly all actives have a fitted effect of over 60% in size. The settings on record: KB-3-1 viability, CellTiter-Glo ATP luminescence, 72 h; series mostly up to 46.1 µM. The gist of the method:
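KB-3-1 cells, DMEM (no phenol red) + 10% FBS; compound by pin transfer, 72 h, 37 °C. Readout: CellTiter-Glo luminescence after 10 min. Data normalized, curve-fitted.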
On the technique in general: qHTS replaces the single test concentration by a dilution series.
As to `O=C1CCCC2=C1[C@@]1(CCC(c3ccccc3)C1)N=C(Nc1nc3ccccc3o1)N2` (some centres not stated), the Potency result was “inactive”.
`CCOC(=O)C/C(C)=N\Nc1ccc([N+](=O)[O-])cc1[N+](=O)[O-]`: the Potency result is “inactive”.
Next, `CCOC(=O)c1ccc(NC(=O)C2CC(=O)NC(=Nc3ccc(C)c(C)c3)S2)cc1` (configuration not stated): “inactive”.
Next, `COC(=O)c1ccccc1NC(=O)c1cc(-c2ccccc2O)no1`: “inactive”; `Cc1cccc(-c2nc(SCC(=O)Nc3cc(C)on3)c3c(=O)n(C)c(=O)n(C)c3n2)c1`: “inactive”; `Oc1ccc(Br)cc1C1C=C(c2ccc3c(c2)OCO3)NC(c2ccc(Cl)cc2)N1` (configuration not stated): “inactive”.
Next, `CCS(=O)(=O)N1CCc2cc(C(=O)NCc3ccc(OC)cc3)ccc21`: “inactive”.
As to `O=C(CSc1oc(-c2ccco2)nc1S(=O)(=O)c1ccc(Cl)cc1)c1ccccc1`, the Potency result was “inactive”.
Next, `Cc1ccc(NC2=C(c3ccc(C(F)(F)F)cc3)C(=O)c3ccccc32)cc1F`: “inactive”; `O=C(COC(=O)c1ccccc1O)NCc1ccco1`: “inactive”.
Consider `Cc1ccc(C)c(N2CCN(C(=O)C3CCC(CNS(=O)(=O)c4cccs4)CC3)CC2)c1` (configuration not stated), for which the Potency result is “inactive”.
Next, `CC(O)(c1cccc(F)c1)c1nc(-c2ccc3c(c2)OCO3)cs1` (configuration not stated): “inactive”.
As for `CC1CCN(C(=O)c2ccc(S(=O)(=O)Cc3cc(F)ccc3F)c([N+](=O)[O-])c2)CC1`, the figure is 23.1 µM (active); as for `Cc1ccc(CNC(=O)CN2CCN(Cc3ccc(Cl)cc3)C2=O)cc1`, “inactive”; as for `CCOC(=O)C1CCN(C(c2ccc(F)cc2)c2sc3nc(-c4ccco4)nn3c2O)CC1` (configuration not stated), “inactive”.
Next, `CC(Nc1nc(N2CCCC2)nc2ccccc12)c1ccccc1` (configuration not stated): 16.4 µM (active).
Take `CCC(O)CNc1nc(-n2nc(C)cc2C)nc2sc3c(c12)CC(C)(C)OC3` (configuration not stated): the Potency entry was “inactive”.
As for `CC(=O)c1c(C)oc2ccc(NS(=O)(=O)c3ccc(C(=O)O)cc3)cc12`, the entry is “inactive”.
As to `Cc1onc(-c2ccccc2Cl)c1C(=O)OCc1nnc(-c2ccccc2)o1`, the Potency result was “inactive”.
For `COc1ccc(CNc2nc(NCc3ccc(OC)cc3)c3ncn(C4CCCC4)c3n2)cc1`, the Potency was 6.51 µM (active).
As for `CCOC(=O)c1c(C)[nH]c(C)c1S(=O)(=O)N1CCCC(C(=O)NCc2ccccc2Cl)C1` (configuration not stated), the entry is “inactive”; as for `CNc1cncc(-c2ccc(NS(C)(=O)=O)cc2)n1`, 2.91 µM (active).
As for `COc1ccc(C2c3c(oc4ccccc4c3=O)C(=O)N2Cc2ccc3c(c2)OCO3)cc1` (configuration not stated), the entry is “inactive”.
Next, `Cc1sc2ncn(CC(=O)N3CCN(c4ccc(F)cc4)CC3)c(=O)c2c1S(=O)(=O)N1CCN(c2ncccn2)CC1`: “inactive”; `COc1ccc(O)c(/C=N/N=C/c2cccc([N+](=O)[O-])c2)c1`: “inactive”.
Regarding `COc1ccc(CNc2nnnn2C)cc1`, the Potency result is “inactive”.
As for `CCOc1ccccc1N1CCN(C(=O)c2ccc3[nH]c(C)c(C)c3c2)CC1`, the figure is 8.2 µM (active); as for `COCCNc1nc(N)c([N+](=O)[O-])c(N2CCCCCC2)n1`, “inactive”; as for `CC1(C)N=C(N)NC(Nc2ccc(Cl)cc2)=N1`, “inactive”.
Next, `CNC(=O)c1ccsc1NC(=O)c1ccc(S(=O)(=O)N2CCc3ccccc32)cc1`: “inactive”; `Cc1ccc(CNC(=O)c2c(O)nc3c(C)cccn3c2=O)cc1`: “inactive”; `CCOc1ccc(Nc2nc3c(S(=O)(=O)c4cccc(Cl)c4)nnn3c3ccsc23)cc1`: “inactive”.
As for `C=CCNC(=O)c1ccc2nc(-c3ccco3)c(-c3ccco3)nc2c1`, the entry is “inactive”; as for `COc1ccc(Nc2cc(=O)oc3ccccc23)cc1`, 4.11 µM (active).
`COc1ccc(CC(=O)Nc2ccc(-c3nc4ccccc4s3)c(C)c2)cc1`: the Potency entry is “inactive”.
As for `COc1cc2c(cc1OC)CN(C(=O)c1cc(S(=O)(=O)N3CCCCC3)ccc1Cl)CC2`, the entry is “inactive”; as for `COC(=O)C1C(=O)c2c([nH]c(C(=O)OCCSC)c2C)CC1C` (configuration not stated), “inactive”; as for `Cc1ccc2nc(-c3ccco3)c(Cc3cccc(Cl)c3)n2c1`, “inactive”.
As for `CC(NC(=O)c1cc2c(=O)n3ccccc3nc2n(C(C)C)c1=N)c1ccccc1` (configuration not stated), the entry is “inactive”; as for `O=C(CSc1ccccc1)Nc1ccc(C(=O)Nc2cccc(O)c2)cc1`, “inactive”.
Next, `Cc1cc(C)c(NC(=O)c2cc3sc(Cl)cc3n2C)c(C)c1`: “inactive”; `CCCCCc1c(Cc2ccccc2)ncn1CCc1ccccc1OC`: 16.4 µM (active); `COc1cc(/C=C2\Oc3ccc(C#Cc4ccc(O)cc4)cc3C2=O)cc(OC)c1`: 16.4 µM (active).
For `CCSc1ncc(Cl)c(C(=O)Nc2c(C(=O)c3ccccc3)oc3ccccc23)n1`, the Potency result was “inactive”.
Next, `O=[N+]([O-])c1ccc(NS(=O)(=O)c2ccccc2)c(Cl)c1`: 16.4 µM (active); `Cc1cccc(C(=O)N2CCc3cc(CNC(=O)Cc4ccc(F)cc4)ccc32)c1`: “inactive”; `Nc1nc(N)c(N=O)c(N)n1`: “inactive”.
Next, `COc1cc(C(=O)N2CCN(C(=O)COc3cccc(C)c3)CC2)cc(OC)c1OC`: “inactive”.
Next, `CCc1cccc(NC(=O)CN(C)S(=O)(=O)c2ccc3[nH]c4c(c3c2)CCCC4)c1`: “inactive”; `CCC1CCCCN1S(=O)(=O)c1ccc(NC(=O)c2cc(=O)c3ccccc3o2)cc1` (configuration not stated): “inactive”; `O=c1c2cc(Br)ccc2nc(-c2cccc(Cl)c2)n1O`: 9.2 µM (active).
On to `Cc1cc(-c2ccc(S(=O)(=O)N3CCN(c4cccc(C(F)(F)F)c4)CC3)s2)on1`, for which the Potency result is “inactive”.
Next, `Cc1cccc(CC(=O)N2CC(=O)Nc3ccc(F)cc3C2c2ccccc2)c1` (configuration not stated): “inactive”.
As for `CC1CC(C)CN(C(=O)CSc2ccsc2[N+](=O)[O-])C1` (configuration not stated), the entry is “inactive”; as for `Cc1ccc(C)c(N2CCN(C(=O)Cc3c(C(=O)O)c(C)cn3C)CC2)c1`, “inactive”; as for `Cn1c(=O)c2c(nc(Oc3ccc(C#N)cc3)n2Cc2ccc(Cl)cc2Cl)n(C)c1=O`, “inactive”.
As for `COc1ccc(/C=C2\N=C3CCCN3C2=O)cc1`, the entry is “inactive”; as for `Clc1ccc2nc(-c3ccccc3)nc(C(Cl)Cl)c2c1`, 3.26 µM (active).
For `Cc1cc2nc(NC(=O)c3ccc(S(=O)(=O)N4CCOCC4)cc3)sc2cc1C`, the Potency entry is “inactive”.
Regarding `O=C1CCC[C@@H]2C[C@@]3(C[C@@H]4CCN1[C@H]24)Nc1ccccc1NC3=NCc1ccccc1`, the Potency result was “inactive”.
With `CCC(=O)Nc1c(C(=O)N2CCN(c3ccc(F)cc3)CC2)oc2ccccc12`, the Potency entry is “inactive”.
For `CC(C)Cn1c(=O)c2ccccc2n2c(-c3cccc(Cl)c3)nnc12`, the Potency entry was “inactive”.
Next, `CC(=O)N1CCCc2cc(S(=O)(=O)N3CCC(C(=O)NCc4ccc(C)cc4)CC3)ccc21`: “inactive”; `Cc1ccc(NC(=S)N(CCCN2CCCC2)Cc2cccn2Cc2ccc(Cl)cc2)cc1`: 20.6 µM (active); `O=C(Nc1ccc2nc(SCC(=O)N3CCc4ccccc43)sc2c1)c1ccccc1F`: “inactive”.
For `COc1cc(C(O)c2nc(-c3cccc(C(=O)O)c3)cs2)ccc1F` (configuration not stated), the Potency entry is “inactive”.
Next, `Cc1ccc(-c2nc3ccccn3c2Nc2c(C)cccc2C)o1`: “inactive”.

The values above are taken from PubChem BioAssay AID1347075 (National Center for Advancing Translational Sciences (NCATS), 2019).
